34 compounds from PubChem BioAssay (NCATS) can be followed below.

SMILES strings stand for the structures. Inconclusive results are not listed. The source made the active and inactive calls. Unless noted, calls come from the whole dose curve.

The nature of test [1]: Cytotoxicity counterscreen for inhibitors of SARS-CoV-2 cell entry (AID 1645845). Note: nearly all actives have a fitted effect of over 50% in size. Note: potency is the fitted concentration of half-maximal effect. To be noted: outcome: dose series up to 57.1 µM unless noted. In outline: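 Expi293F/hACE2 cells seeded overnight; cpd pin-transferred in DMSO, 1 h preincubation, + media, 48 h 37 C 5% CO2; ATPLite 1step luminescence; normalized to cells and no cells.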
The nature of test [2]: Primary qHTS to identify inhibitors of SARS-CoV-2 cell entry (AID 1645846). Note: nearly all actives have a fitted effect of over 45% in size. Note: potency is the fitted concentration of half-maximal effect. To be noted: SARS-CoV-2 pseudovirus cell entry assay, luminescence; activity change, negative = inhibition: at 57.1 µM (top of the series) unless noted. A digest of the protocol:
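Data are normalized to wells receiving SARS-CoV-2-S pseudoparticles and those given bald particles. Entry signal was luciferase luminescence in stable hACE2 Expi293F cells, 48 hr post-infection, after 1 hr compound pretreatment.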

Test [3] in a line: VSVG counterscreen qHTS to identify inhibitors of SARS-CoV-2 cell entry (AID 1645847). Note: potency is the fitted concentration of half-maximal effect; nearly all actives have a fitted effect of over 65% in size. A digest of the protocol:
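Counterscreen using VSV-G (not spike) pseudotyped MLV particles on ACE2-expressing Expi293F cells after 1 h compound preincubation; infection ran 48 h at 37 °C. Data normalized to VSV-G PP and bald-PP wells.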

Test [4] can be described thus: Primary qHTS for inhibitors of nuclear receptor binding SET domain protein 2 (NSD2) in an isogenic RCH-ACV NSD2 p.E1099K mutant (9B) (AID 1645876; active = well fitted curve in the direction sought with a large enough effect; an effect the other way counts as inactive or inconclusive; note: nearly all actives have a fitted effect of over 70% in size; note: potency is the fitted concentration of half-maximal effect).
Test [5] in a line: Primary qHTS for inhibitors of nuclear receptor binding SET domain protein 2 (NSD2) in an RCH-ACV wild type WT cells (2C) (AID 1645877; active = well fitted curve in the direction sought with a large enough effect; an effect the other way counts as inactive or inconclusive; note: nearly all actives have a fitted effect of over 70% in size; note: potency is the fitted concentration of half-maximal effect).
Test [6] deals with Glutathione peroxidase 1 (Homo sapiens) (UniProt P07203). Description: Primary qHTS Assay for Inhibitors of Recombinant Selenoprotein Glutathione Peroxidase 1 (GPX1) (AID 1845191; active = well fitted curve in the direction sought with a large enough effect; an effect the other way counts as inactive or inconclusive; note: nearly all actives have a fitted effect of over 65% in size). In outline: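 Recombinant GPX1 (10 nM final) was preincubated with compound for 30 min at room temperature, then reacted with 1 mM GSH, 0.5 mM CHP, 0.5 mM NADPH and 100 nM glutathione reductase; NADPH fluorescence (340/450 nm) was read at 0 and 15 min.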

The target in test [7] is Phospholipid hydroperoxide glutathione peroxidase GPX4 (Homo sapiens) (UniProt P36969). The test is described as follows: Primary qHTS Assay for Inhibitors of Recombinant Selenoprotein Glutathione Peroxidase 4 (GPX4) (AID 1845192; active = well fitted curve in the direction sought with a large enough effect; an effect the other way counts as inactive or inconclusive; note: nearly all actives have a fitted effect of over 65% in size). A digest of the protocol: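 GR-coupled readout: 100 nM GR, 1 mM GSH, 0.5 mM NADPH; NADPH fluorescence (ex 340/em 450 nm) read at t=0 and after 15 min RT. GPX4 200 nM, preincubated 30 min with compound; substrate 0.5 mM CHP.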

Test [8] in a line: qHTS drug screen for cell cycle checkpoint inhibitors in PARPi-resistant BRCA-mutant ovarian cancer cell lines. (AID 1963452). Conditions: PEO1/OlaR viability, CellTiter-Glo luminescence, 96 h, stronger effect = lower value. A digest of the protocol: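 PEO1, PEO4 and PEO1/OlaR ovarian cancer cells, 600 per well, exposed 96 h at 37C to a dilution series. Viability read by CellTiter-Glo luminescence, normalized to DMSO and empty wells; activity summarized as Z-AUC.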

Sequence of Phospholipid hydroperoxide glutathione peroxidase GPX4 (Homo sapiens) (P36969 whole entry, looked up): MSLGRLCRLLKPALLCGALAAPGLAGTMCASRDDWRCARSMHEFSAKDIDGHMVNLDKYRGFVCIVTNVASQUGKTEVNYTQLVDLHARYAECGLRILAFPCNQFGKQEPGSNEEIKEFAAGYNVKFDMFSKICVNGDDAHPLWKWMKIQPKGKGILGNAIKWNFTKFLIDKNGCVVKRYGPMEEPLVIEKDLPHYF
Sequence of Glutathione peroxidase 1 (Homo sapiens) (P07203 whole entry, looked up): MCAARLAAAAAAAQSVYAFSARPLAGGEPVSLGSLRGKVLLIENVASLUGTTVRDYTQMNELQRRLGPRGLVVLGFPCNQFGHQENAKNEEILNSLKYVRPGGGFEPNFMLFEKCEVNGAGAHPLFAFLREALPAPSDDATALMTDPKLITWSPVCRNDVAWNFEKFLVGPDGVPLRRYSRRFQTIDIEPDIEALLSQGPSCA

For the compound `[2H]c1nc(C)nc([2H])c1-c1cc(NC[C@@H](C)c2cccc3c(C(=O)NC)ccnc23)ncn1`, in test [1], the Potency entry is “inactive”. In addition, the activity change, negative = inhibition in test [2] worked out at 0.426%.

In the case of `Cc1nc(-c2cccnc2)sc1C(=O)Nc1ccccc1-c1cn2c(CN3CCOCC3)csc2n1`, the Potency result in test [1] and in test [2] was “inactive” in each case.

`CCc1ccc(N(CC(C)C)S(=O)(=O)c2ccc(OCC3CCOCC3)c(CO)c2)cc1`: the Potency entry in test [1] is “inactive”. In addition, the activity change, negative = inhibition in test [2] was -88.5%. Besides, the Potency in test [3] was 24.1 µM (active).

As to `CN(C)C1CCN(C(=O)c2ccc(NC(=O)Nc3ccc(-c4nc(N5CCOCC5)nc(N5CCOCC5)n4)cc3)cc2)CC1`, the Potency in test [1] is 1.12 µM (active); in test [2], 1.58 µM (active).

In the case of `Cc1ccc(Nc2cc(N[C@@H]3CCCC[C@@H]3N)nnc2C(N)=O)nc1C`, the Potency entry in test [1] and in test [2] was “inactive” throughout.

For `CC[C@H](Nc1ncnc2nc[nH]c12)c1oc2ccccc2c(=O)c1-c1cccc(F)c1`, the Potency result in test [1] and in test [2] was “inactive” each time.

For `CCO[C@@H]1OC(=O)C[C@@H]1NC(=O)[C@@H]1CCCN2C(=O)CC[C@H](NC(=O)c3nccc4ccccc34)C(=O)N12`, the Potency result in test [1] was “inactive”. In test [2], the activity change, negative = inhibition was -4.46%.

Turning to `O=C(c1ccc(NS(=O)(=O)c2cccc3cccnc23)cc1)N1CCN(CC2CC2)CC1`, in test [1], the Potency result is “inactive”. Further, the activity change, negative = inhibition in test [2] was -15.9%.

As for `COc1ccc(S(=O)(=O)N[C@@H](CNc2nc(C)nc(N3CCC(c4ccc5c(n4)NCCC5)CC3)c2C)C(=O)O)cc1`, the Potency result in test [1] was “inactive”. Moreover, in test [2], the activity change, negative = inhibition is -3.98%.

As for `NS(=O)(=O)c1ccc(Cc2c(-c3cccc(-c4ccccc4)c3)nn(-c3nc(C(=O)O)cs3)c2CC2CC2)cc1`, the Potency result in test [1] is “inactive”. Moreover, in test [2], the activity change, negative = inhibition is -32.8%. The Potency in test [3] is 8.57 µM (active).

For the compound `CC1(C)CC(O)CC(C)(C)N1O`, the Potency result in test [1], in test [4], in test [5], in test [6] and in test [7] was “inactive” throughout. The activity change, negative = inhibition in test [2] is -11.7%. Also, the Z-AUC in test [8] was 0.107 (inactive); in test [8] (measured here: PEO1 parental Z-AUC) it was 0.652; in test [8] (measured here: PEO4 Z-AUC), 0.604.

As to `CC(C)[C@@H](CS(=O)(=O)C(C)C)N1C(=O)[C@@](C)(CC(=O)O)C[C@H](c2cccc(Cl)c2)[C@H]1c1ccc(Cl)cc1`, the Potency result in test [1] was “inactive”. In addition, the activity change, negative = inhibition in test [2] is -11.9%.

Turning to `COc1cc2ncnc(Nc3cccc(Cl)c3F)c2cc1OC(=O)N1CCN(C)C[C@H]1C`, in test [1], the Potency result is “inactive”. Also, the activity change, negative = inhibition in test [2] was -27.8%.

As to `COc1ccc(C(=O)C2CCN(CC(=O)N(Cc3nc4c(c(=O)[nH]3)COCC4)CC3CC3)CC2)cc1`, the Potency result in test [1] was “inactive”. The activity change, negative = inhibition in test [2] is -20.6%. Moreover, the Potency in test [3] was 8.57 µM (active).

Consider `CON(C)C(=O)N1N=C(c2cc(F)ccc2F)S[C@@]1(CCCN)c1ccccc1`, for which, in test [1], the Potency result is “inactive”. The activity change, negative = inhibition in test [2] was -86.6%. In addition, the Potency in test [3] was 0.0241 µM (active).

With `O=C(O)c1ccc(CN2CCC(CN[C@@H]3C[C@H]3c3ccccc3)CC2)cc1`, the Potency result in test [1] and in test [2] was “inactive” each time.

Take `Cc1sc2c(c1C)C(c1ccc(Cl)cc1)=NC(CC(N)=O)c1nnc(C)n1-2` (centres undefined): the Potency entry in test [1] is “inactive”. Also, the activity change, negative = inhibition in test [2] is -23.3%. For the same compound, the figures for the Potency in test [4] and in test [5] were 0.105 µM (active) and 0.132 µM (active), respectively.

Turning to `O=C(O)[C@H](CC(=O)N1C[C@H]2CCCC[C@H]2C1)Cc1ccccc1`, the Potency result in test [1] was “inactive”. Besides, in test [2], the activity change, negative = inhibition was -3.3%.

In the case of `CCOCOC[C@H](C[C@H](C)C(=O)NO)NC(=O)c1ccc(Oc2ccccc2)cc1`, the Potency result in test [1] was “inactive”. Further, in test [2], the activity change, negative = inhibition was -23.9%.

As for `CS(=O)(=O)c1ccc(-c2nnc(/C=C/c3nnc(-c4ccc(C#N)cc4)o3)n2-c2ccccc2Cl)nc1`, the Potency result in test [1] is “inactive”. The activity change, negative = inhibition in test [2] is -12.6%.

With `Cc1cccc(-c2nn3c(c2-c2ccnc4ccc(C(N)=O)cc24)CCC3)n1`, the Potency result in test [1] is “inactive”. The activity change, negative = inhibition in test [2] was -4.65%.

Take `O=C(O)CCNc1cc(N2CCc3ccccc3CC2)nc(-c2cccnc2)n1`: the Potency entry in test [1] and in test [2] was “inactive” each time.

`C[C@@H]1[C@H](O)[C@@H](C)/C=C/C=C/C=C/C=C/C=C/C=C/C=C/[C@H](O[C@@H]2O[C@H](C)[C@@H](O)[C@H](N)[C@@H]2O)C[C@@H]2O[C@](O)(C[C@@H](O)C[C@@H](O)[C@H](O)CC[C@@H](O)C[C@@H](O)CC(=O)O[C@H]1C)C[C@H](O)[C@H]2C(=O)O`: the Potency entry in test [1] and in test [2] was “inactive” throughout.

For the compound `COc1ccc(COc2ccc(Cc3cnc(N)nc3N)cc2OC)cc1`, the Potency result in test [1] is “inactive”. The activity change, negative = inhibition in test [2] was -52.5%. The Potency in test [3] was 6.81 µM (active).

As for `COc1cc2c(NC3CCN(C)CC3)nc(N3CCCN(C)CC3)nc2cc1OCCCN(C)C`, in test [1], the Potency result is “inactive”. For the same compound, the activity change, negative = inhibition in test [2] is -3.44%.

With `CC1Cc2ccccc2N1C(=O)Cc1nc(N2CCOCC2)cc(=O)[nH]1` (centres undefined), the Potency entry in test [1] is “inactive”. For the same compound, the activity change, negative = inhibition in test [2] was -26.2%.

For the compound `Cn1cc(/C=C2\C(=O)Nc3cccnc32)c2ccccc21`, the Potency entry in test [1] is “inactive”. The activity change, negative = inhibition in test [2] was -43.1%. Besides, the Potency in test [3] is 0.152 µM (active).

For the compound `C[C@H]1O[C@H](O[C@H]2[C@H](O)[C@@H](O)[C@@H](O[C@H]3[C@H](O)[C@@H](O)C(O)O[C@@H]3CO)O[C@@H]2CO)[C@H](O)[C@@H](O)[C@@H]1N[C@H]1C=C(CO)[C@@H](O)[C@H](O)[C@H]1O` (some centres undefined), in test [1], the Potency result is “inactive”. In addition, the activity change, negative = inhibition in test [2] was -16.5%.

As to `CC(C)=CCC[C@](C)(O[C@@H]1O[C@H](CO[C@@H]2O[C@H](CO)[C@@H](O)[C@H](O)[C@H]2O)[C@@H](O)[C@H](O)[C@H]1O)[C@H]1CC[C@]2(C)[C@@H]1[C@H](O)C[C@@H]1[C@@]3(C)CC[C@H](O[C@@H]4O[C@H](CO)[C@@H](O)[C@H](O)[C@H]4O[C@@H]4O[C@H](CO)[C@@H](O)[C@H](O)[C@H]4O)C(C)(C)[C@@H]3CC[C@]12C`, the Potency result in test [1] is “inactive”. For the same compound, in test [2], the activity change, negative = inhibition was -3.97% [at 27.1 µM].

On to `CC(C)(NS(=O)(=O)c1ccc2c(Cl)cnc(N=C(N)N)c2c1)C(=O)O`, for which the Potency result in test [1] is “inactive”. Moreover, in test [2], the activity change, negative = inhibition turned out to be 0.398%.

Consider `CCC(=O)OCC(=O)C1(OC(=O)CC)C(C)CC2C3CCC4=CC(=O)C=CC4(C)C3(F)C(O)CC21C` (centres undefined), for which the Potency entry in test [1] was “inactive”. The activity change, negative = inhibition in test [2] is -47%. In addition, the Potency in test [3] is 1.92 µM (active).

As to `N#CCC1(n2cc(-c3ncnc4[nH]ccc34)cn2)CN(C2CCN(C(=O)c3ccnc(C(F)(F)F)c3F)CC2)C1`, the Potency result in test [1] and in test [2] was “inactive” each time.

With `CN1C(=O)N[C@@H](Cc2c[nH]c3c(Cl)cccc23)C1=O`, the Potency entry in test [1] was “inactive”. Moreover, the activity change, negative = inhibition in test [2] came out at 1.88%.

As to `COc1ccc2[nH]c(C(=O)N3CCC(CC(C)(C)O)CC3)cc2c1`, the Potency entry in test [1] and in test [2] was “inactive” throughout.
